Only some compounds are listed: those with a hit (about 1.3% of all), similar ones and a draw of the others.
KCNH2 WT inh: KCNH2 (human, wildtype) channel inhibition; Q12809; U2OS, BacMam KCNH2, thallium flux FluxOr; hits give low values; activity change, % at 1.84 µM; 340,000 compounds, 0.37% hits; AID 720551;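 active = maximum activity change below -70%; inconclusive = maximum activity change between -70% and -50%; inactive = maximum activity change above -50%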
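U2OS cells transduced with wild-type KCNH2 virus are loaded with FluxOr dye for 45 min, and thallium flux is measured in kinetic reads before and after stimulation buffer. Rate constants are normalized to DMSO controls.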
TRPML1 ag: activates the human TRPML1 channel. Q9GZU1. TRPML1-expressing cells, Ca2+ dye fluorescence, FDSS. 410,000 compounds, 0.12% hits. activation, % (no concentration beside the values); in the data active = activation above about 50%; inconclusive = mostly about 30% to 49%
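In this qHTS format, compounds were pin-transferred onto Ca8-dye-loaded TRPML1-DL cells induced with Tet overnight, and intracellular Ca2+ fluorescence was recorded kinetically for 110 s after a 10 s baseline. A subsequent 4uM final 54-4 (EC80) addition followed by a second 110 s read served as the antagonist phase.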
KCNH2 3.1 block: KCNH2 3.1 (human) potassium channel inhibition | U2OS KCNH2 3.1, thallium flux FluxOr; hits give low values | activity change, % (tested at about 1.8 µM) | 340,000 compounds, 0.95% hits;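 active = maximum activity change below -70%; inconclusive = maximum activity change from -70% to -50%; inactive = maximum activity change above -50%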;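 note: thallium influx rate constant from kinetic fluorescence after stimulation buffer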
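Virally transduced U2OS (3.1 isoform, 4 h infection in dark at RT) → overnight 37 C → FluxOr + Red40 in HBSS/HEPES, 45 min → stimulation buffer, 2 min kinetic read → rate constant vs DMSO controls.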
TRPV1 potentiator: enhances activation of the human vanilloid receptor TRPV1; Q8NER1; TRPV1-expressing cells, Fluo-8 calcium influx, capsaicin EC20 potentiation; potentiation, % at 8.33 µM; 320,000 compounds, 0.02% hits; AID 540277; in the data active = potentiation above about 80%; inconclusive = between about 30% and that limit
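Cells expressing TRPV1 were dye-loaded with Fluo-8 and read kinetically: 10 s baseline, 3 min after compound (agonist portion), then 2 min after EC20 capsaicin (allosteric enhancer portion). Calcium-bound dye fluorescence at 480/520 nm.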
TRPV1 agonist: activates the human vanilloid receptor TRPV1. Q8NER1. TRPV1-expressing cells, Fluo-8 calcium influx, agonist mode. activation, % at 8.33 µM. 320,000 compounds, 0.19% hits; in the data active = activation above about 80%; inconclusive = between about 30% and that limit
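Cells expressing TRPV1 were dye-loaded with Fluo-8 and read kinetically: 10 s baseline, 3 min after compound (agonist portion), then 2 min after EC20 capsaicin (allosteric enhancer portion). Calcium-bound dye fluorescence at 480/520 nm.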
TRPML1 blocker: inhibitors of human TRPML1 channel; Q9GZU1; TRPML1-inducible cells, Ca2+ dye fluorescence, FDSS; hits give low values; inhibition of EC80 agonist-evoked calcium signal; activity change, negative = inhibition, % (no concentration beside the values); 390,000 compounds, 0.02% hits; AID 624415; in the data active = activity change below about -50%; inconclusive = between about -30% and that limit;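 note: stimulus is agonist 54-4 at its EC80 concentration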
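TRPML1-DL cells, Tet-induced overnight (~16 h, 37 °C) at 1,500 cells/well, were loaded with Ca8 no-wash dye plus quencher for 45-90 min at room temperature. Compounds were pinned during FDSS kinetic reading; agonist 54-4 at EC80 (4 uM final) then added.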
Each line names hits and unclear results; the compound was inactive in the other large screens.

COCCCNC(=O)CCc1c(C)nc2c(c(C)nn2-c2ccc(C)cc2)c1C	TRPV1 agonist inconclusive (no result: TRPML1 ag, TRPML1 blocker)
OC(CN1CCN(c2ncc(C(F)(F)F)cc2Cl)CC1)c1ccccc1 (configuration not stated)	KCNH2 3.1 block inconclusive
CCCCCCNc1nc(NCc2ccco2)nc(OCC)n1	KCNH2 3.1 block -73
Cc1ccc(-n2nc(C)c3c(C(=O)NCc4ccc(F)cc4)cc(C)nc32)cc1	none (no result: KCNH2 WT inh, KCNH2 3.1 block, TRPV1 potentiator, TRPV1 agonist)
CCOC(=O)C1(Cc2ccc(Cl)cc2)CCN(C2CCC2)CC1	none
CCOC(=O)C1(Cc2ccccc2)CCN(C2Cc3ccccc3C2)CC1	KCNH2 3.1 block -86
N#Cc1ccc(OCC(O)CN2CCN(C(c3ccccc3)c3ccccc3)CC2)cc1 (configuration not stated)	KCNH2 WT inh -84, KCNH2 3.1 block -100
CC(C)c1ccc(NCCC(=O)c2cccs2)cc1	TRPV1 agonist 90
CCC(=O)c1ccc(OCC(O)CN2CCN(C(c3ccccc3)c3ccccc3)CC2)cc1 (configuration not stated)	KCNH2 WT inh -88, KCNH2 3.1 block -98
CCOc1ccc2nc(Cl)c(C3CC(c4ccc(C)cc4)=NN3C(=O)CCCC(=O)O)cc2c1 (configuration not stated)	none (no result: KCNH2 WT inh, KCNH2 3.1 block, TRPV1 potentiator, TRPV1 agonist)
Cc1ccc(S(=O)(=O)Nc2cccc(C(=O)NCC3(N4CCCCC4)CCCCC3)c2)cc1F	KCNH2 3.1 block -78
Cc1ccc(NCCC(=O)c2cccs2)cc1Cl	none
Cc1ccc(C)c(S(=O)(=O)N2CCCN(C)CC2)c1	KCNH2 3.1 block -90
Cc1cc2ccccc2c[n+]1C	none (no result: KCNH2 WT inh, KCNH2 3.1 block, TRPV1 potentiator, TRPV1 agonist, TRPML1 blocker)
O=C1CN(C(=O)COc2ncnc3ccccc23)c2ccccc2N1	none
CN(C)c1ccc(C(=O)/C=C/c2cccnc2)cc1	none (no result: TRPML1 ag, TRPML1 blocker)
CC(Oc1ccc(F)cc1)C(=O)Nc1cccc(-c2nn[nH]n2)c1 (configuration not stated)	KCNH2 WT inh -86
O=C(CSc1nc2ccsc2c(=O)n1Cc1ccc(F)cc1)NCc1ccc(Cl)cc1	none (no result: KCNH2 WT inh, KCNH2 3.1 block, TRPV1 potentiator, TRPV1 agonist)
Cc1nn(Cc2ccc(Cl)cc2)c(C)c1NC(=O)CCCn1nc(C)c([N+](=O)[O-])c1C	TRPV1 agonist 93
CNc1ccc(C=C2c3ccccc3-c3ccccc32)cc1	none (no result: KCNH2 WT inh, KCNH2 3.1 block, TRPV1 potentiator, TRPV1 agonist, TRPML1 blocker)
Cc1cc(C)c(NC(=O)C2CCN(c3nnc(C)c4c(C)n(-c5ccccc5)nc34)CC2)c(C)c1	none (no result: KCNH2 WT inh, KCNH2 3.1 block, TRPV1 potentiator, TRPV1 agonist)
O=C(CSCc1ccccc1)NCCc1ccc(F)cc1	KCNH2 3.1 block -100, TRPV1 agonist inconclusive
N#Cc1ccc(OCC(O)CN2CCN(c3ncc(C(F)(F)F)cc3Cl)CC2)cc1 (configuration not stated)	KCNH2 WT inh inconclusive, KCNH2 3.1 block -101
CCOc1ccccc1CNC(=O)c1cc(-c2ccc(Cl)s2)nc2ccccc12	none (no result: KCNH2 WT inh, KCNH2 3.1 block, TRPV1 potentiator, TRPV1 agonist)
Fc1ccc(Nc2nc(SCc3ccccc3F)nc3ccccc23)cc1	none (no result: KCNH2 WT inh, KCNH2 3.1 block, TRPV1 potentiator, TRPV1 agonist)
Cc1ccc(-n2c(-c3c(-c4ccccc4)noc3C)n[nH]c2=S)cc1	KCNH2 3.1 block -188
N#Cc1ccc(OCC(O)CN2CCN(CC(O)COc3ccc(C#N)cc3)CC2)cc1 (configuration not stated)	KCNH2 WT inh -147, KCNH2 3.1 block -107
c1ccc(OCCOCCN2CCc3ccccc3C2)cc1	none
COc1ccc(CN(C)CC(=O)Nc2cc(OC)c([N+](=O)[O-])cc2C)c(OC)c1	KCNH2 3.1 block -71
CCc1ccc(NC(=O)c2onc(C)c2Cl)cc1	TRPV1 agonist 89
Cc1noc(C)c1C(=O)OCC(=O)NCCc1ccc(S(N)(=O)=O)cc1	KCNH2 3.1 block -84 (no result: TRPV1 potentiator, TRPV1 agonist)
Cc1ccccc1N1CCN(CCCN2C(=O)CC(=C(c3ccccc3)c3ccccc3)C2=O)CC1	none
Cc1ccc(C)c(S(=O)(=O)N2CCN(c3ncccn3)CC2)c1	none
CC(C)c1ccc(OCc2ccc(C(=O)N3CCN(c4ccccn4)CC3)cc2)cc1	KCNH2 3.1 block -72
Nc1ccc(/C=C/c2ccnc3ccccc23)cc1[N+](=O)[O-]	none (no result: KCNH2 WT inh, KCNH2 3.1 block, TRPV1 potentiator, TRPV1 agonist, TRPML1 blocker)
CCc1ccc(OCCCC(=O)NCc2ccccc2)cc1	TRPV1 agonist 83
c1ccc(OCCOCCN2CCN(C(c3ccccc3)c3ccccc3)CC2)cc1	KCNH2 WT inh -78, KCNH2 3.1 block -86
O=C(CCNc1cccc(Cl)c1)c1cccs1	KCNH2 3.1 block -70, TRPV1 agonist inconclusive
CCCS(=O)(=O)Nc1cc(-c2cn3cccc(C)c3n2)ccc1C	none (no result: KCNH2 WT inh, KCNH2 3.1 block, TRPV1 potentiator, TRPV1 agonist)

Assay outcomes as filed in PubChem BioAssay.
